# According to PubChem BioAssay AID504467 (National Center for Advancing Translational Sciences (NCATS), 2011):
# The whole screen tested about 330,000 compounds, of which about 7,700 (2.3%) were called active. Another 26% or so got no clear call; they are omitted. The full list was thinned out, with actives kept by preference. A number with no mark means an inactive call. The call rests on the fitted dose curve; in most records, active means well fitted inhibition curve with a large enough effect; inconclusive means small, poorly fitted or top-dose-only effect, or effect the other way; inactive means flat fitted curve, though single readings scatter.
# Test: qHTS screen for small molecules that inhibit ELG1-dependent DNA repair in human embryonic kidney (HEK293T) cells expressing luciferase-tagged ELG1; further: nearly all actives have a fitted effect of over 55% in size
# Settings: HEK293T ELG1-luciferase reporter, luminescence, 16 h, DNA damage induced by 5-fluorouridine; series mostly up to 46.1 µM; activity change, negative = inhibition: at the top concentration
# Summary of the method: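 Overnight (16 hr) co-exposure of 2,000 cells/well to 5-fluorouridine and compound at 37 °C preceded detection. Luciferase was quantified via ONE-Glo luminescence; loss of signal denotes inhibition.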
# On the % scale 0 is the no-effect control and ±100 the full control effect; potency means the concentration at half of the fitted maximal effect.
SMILES,"activity change, negative = inhibition [%]",Potency
Cc1cc2oc(=O)cc(CN3CCN(Cc4ccccc4)CC3)c2cc1C,-0.0674,
COc1ccc(OC)c(NC(=O)c2sc3nc(C)cc(C)c3c2N)c1,21.9,
CCC(=O)Nc1ccc(S(=O)(=O)Nc2c(NC)c3ccccc3oc2=O)cc1,-11.8,
CCOc1ccccc1-c1cc(C(=O)N2CCOCC2)c2ccccc2n1,-25.2,
Cc1cccc(NS(=O)(=O)c2ccc(C)c(C(=O)NCC(c3ccccc3)N(C)C)c2)c1 (stereo not given),1.94,
Cc1cc(C)c(-c2csc(NC(=O)CCCc3nc4ccccc4c(=O)[nH]3)n2)c(C)c1,,5.17 µM (active)
COc1cccc(/C=N/Nc2ncc(C(F)(F)F)cc2Cl)c1O,15.3,
Cc1cc(Br)ccc1NC(=O)c1cnc(N2CCN(c3ccccn3)CC2)c2ccccc12,,11.6 µM (active)
Cc1c(NC(=O)CN(C)CC(=O)Nc2ccc(F)c(F)c2F)c(=O)n(-c2ccccc2)n1C,-1.81,
COc1ccc(C(=O)NC(=S)Nc2ccccc2N2CCN(S(C)(=O)=O)CC2)cc1OC,,14.6 µM (active)
COc1cccc(CNS(=O)(=O)c2ccc3c(c2)N(C(C)=O)CCS3)c1,-7.71,
Cc1cc(=O)[nH]c(SCC(=O)N2c3ccccc3CC2C)n1 (stereo not given),11.9,
CN(CC1CCCO1)S(=O)(=O)c1ccc(C(=O)Nc2ccc(F)cc2)cc1 (stereo not given),,4.11 µM (active)
Cc1ccc(S(=O)(=O)N2CCC(C(=O)NCCC3=CCCCC3)CC2)cc1C,5.56,
COc1cc(CN2CCCN(C)CC2)c([N+](=O)[O-])cc1OC,-6.3,
CCOCc1c(C(=O)N2CCN(Cc3ccc(Br)s3)CC2)oc2ccccc12,-5.2,
COc1ccc(NC(=O)COC(=O)Cn2c(C)nc3ccccc32)cc1OC,9.39,
Cc1nnc(SCC(=O)Nc2cccc(N)c2)n1-c1ccccc1,-9.23,
Cc1cc(C)c(NC(=O)CS(=O)CC(=O)Nc2cccnc2)c(C)c1 (stereo not given),-1.59,
COc1ccc(NS(=O)(=O)c2cc(NC(=O)C3CCCCC3)ccc2N2CCOCC2)cc1,,20.6 µM (active)
Cn1c(-c2sccc2OCc2cccc(C(F)(F)F)c2)n[nH]c1=S,,23.1 µM (active)
CCn1c(SCC(=O)Nc2ccccc2F)nc2c(c1=O)SC(C)C2 (stereo not given),-13.6,
Nc1nc(-c2sc3nc4c(cc3c2N)CCCC4)nc(N2CCOCC2)n1,,6.51 µM (active)
Cc1ccc(S(=O)(=O)N(C)CC(=O)NCC(c2ccc(F)cc2)N2CCOCC2)cc1 (stereo not given),1.93,

SMILES,"activity change, negative = inhibition [%]",Potency
CCOC(=O)C1CCN(Cc2c(C(=O)N3CCOCC3)nc3c(C)cccn23)CC1,-5.05,
COc1ccc(-c2nn(-c3ccccc3)cc2C(=O)Nc2nccs2)cc1OC,,3.26 µM (active)
COc1ccc2oc(=O)cc(CN3CCOCC3)c2c1,0,
COc1cc(S(=O)(=O)N2CCN=C2c2ccccc2)ccc1Cl,12.4,
O=C(CSc1nc2ccccc2c(=O)[nH]1)Nc1nc(-c2ccc(Br)cc2)cs1,0,
C#CCOCCOCCOCCNc1nc(N2CCN(C(=O)[C@H](CO)n3cc([C@@H](N)C(C)C)nn3)CC2)nc(N2CCN(C(=O)[C@H](CCC(=O)O)n3cc([C@@H](N)[C@H](C)CC)nn3)CC2)n1,3.33,
COC(=O)c1[nH]c2cccc(C)c2c1NC(=O)CN1CCCc2ccccc21,,18.4 µM (active)
N#Cc1c(NC(=O)CCCN2C(=O)c3ccccc3C2=O)oc(-c2ccccc2)c1-c1ccccc1,,7.94 µM (active)
CN1CCN(C(c2cc3cc4c(cc3[nH]c2=O)OCCO4)c2nnnn2C2CCCC2)CC1 (stereo not given),0.478,
COc1cc2ccccc2cc1C(=O)Nc1ccc(N2CCOCC2)cc1,0.106,
C=CCOC(=O)C1=C(C)NC(C)=C(C(=O)OCC=C)C1c1cccs1,-9.34,
Cc1ccc(S(=O)(=O)N(Cc2ccccc2)c2ccccn2)cc1[N+](=O)[O-],3.26,
CSCCC(NS(=O)(=O)c1ccc(C)cc1)C(=O)NCCc1c[nH]c2ccccc12 (stereo not given),-7.72,
CCCCn1c(N)c(N(CC)C(=O)c2ccc(N(C)S(=O)(=O)c3ccc(C)cc3)cc2)c(=O)[nH]c1=O,2.79,
COc1ccc(NC(=O)CN(Cc2ccccc2)S(C)(=O)=O)cc1OC,0.322,
CCN(CC)S(=O)(=O)c1ccc(N2CCOCC2)c(NC(=O)c2ccc(=O)n(C)n2)c1,9.63,
O=C(CSCC(=O)Nc1cccc([N+](=O)[O-])c1)Nc1ccccc1,15.4,
Cn1c(=O)c2c(SCC(=O)NCC3CCCO3)nc(CC(C)(C)C)nc2n(C)c1=O (stereo not given),-10,
CCc1cc2c(NC(Cc3ccccc3)C(=O)O)ncnc2s1 (stereo not given),2.07,
CCOc1ccccc1NC(=O)Cn1nnc(C(=O)NCc2cccs2)c1N,25,
COc1cc(OC)cc(C(=O)NNC(=O)Cc2cccs2)c1,19,
CCC1CCCCN1C(=O)CSc1nc2c(c(=O)n1C)SC(C)C2 (stereo not given),-8.54,
COc1ccc(-c2cc(C(F)(F)F)nc(SCC(=O)Nc3ccc4c(c3)OCO4)n2)cc1OC,-18.9,
Cc1ccc(S(=O)(=O)NC[C@H]2O[C@@H](n3cnc4c(N)ncnc43)[C@H](O)[C@@H]2O)s1,1.49,

SMILES,"activity change, negative = inhibition [%]",Potency
Cc1ccc(S(=O)(=O)N(C)CC(=O)NCCc2c[nH]c3ccccc23)cc1,,14.6 µM (active)
O=c1c2cc(Br)ccc2nc(-c2cccc(Cl)c2)n1O,,18.3 µM (active)
CCc1cccc(NC(=O)CCCN2C(=O)C(c3ccccc3)Oc3cccnc32)c1 (stereo not given),-11.3,
COc1ccc(C=C(C#N)C#N)c(CSc2ccccn2)c1,-6.6,
C=CCn1c(SCc2cc(C(=O)OC)c(C)o2)nnc1-c1ccncc1,-5.1,
Cc1cccn2c(=O)c(/C=C3\SC(=S)N(CC(C)C)C3=O)c(NCCCOC(C)C)nc12,-21.3,
Cc1ccc(OCCNC(=O)CN2C(=O)NC3(CCCC3)C2=O)cc1,1.29,
COc1ccc(NC(=O)C2CCCN(S(=O)(=O)c3cccc4cccnc34)C2)cc1OC (stereo not given),,20.6 µM (active)
CC[C@]1(c2ccccc2OC)C(=O)N(C(=O)OC)N1C(=O)OC,4.37,
O=C(OCC(=O)N1CCN(c2ccccc2)CC1)c1ccc([N+](=O)[O-])s1,2.44,
Cc1noc(COc2ccccc2OCC(O)CNC(C)(C)C)n1 (stereo not given),7.78,
CC(Oc1ccc(F)cc1)C(=O)Nc1cc(S(=O)(=O)N2CCOCC2)ccc1N1CCN(C)CC1 (stereo not given),4.53,
Cc1ccc(C(=O)NC23CC4CC(CC(C4)C2)C3)c(Cl)c1,27.6,
O=C(c1cn(-c2ccccc2)nc1-c1cc2ccccc2oc1=O)N1CCOCC1,,7.3 µM (active)
CC1Cc2ccccc2N1C(=O)CSc1nnc(-c2ccc(S(=O)(=O)N3CCCCC3)cc2)o1 (stereo not given),-1.63,
CN(CC(=O)Nc1ccc(F)cc1)CC(=O)Nc1ccc(Cl)c(S(=O)(=O)N2CCOCC2)c1,,18.3 µM (active)
NS(=O)(=O)c1cccnc1Nc1cccc(Cl)c1,7.92,
Cc1sc2ncnc(N3CCC(C(=O)Nc4ccc(F)cc4Cl)CC3)c2c1C,,20.6 µM (active)
O=C(Nc1cccc(C(=O)NC2CC2)c1)c1ccc(F)c(S(=O)(=O)N2CCOCC2)c1,-9.6,
Cc1ccccc1CNC(=O)CCC(=O)N1Cc2ccccc2Oc2ncccc21,13.4,
O=C(NCC(F)(F)F)Nc1nnc(C(F)(F)F)s1,,18.4 µM (active)
COc1ccc(C(=O)COC(=O)c2ccc([N+](=O)[O-])s2)cc1OC,12.6,
CCOc1ccccc1Nc1nnc(SCC(=O)NCC2CCCO2)s1 (stereo not given),-7.85,
CSc1cccc(NC(=O)CN2C(=O)COc3ccc(S(=O)(=O)N4CCOCC4)cc32)c1,3.54,

SMILES,"activity change, negative = inhibition [%]",Potency
CC(=O)Nc1cccc(NC(=O)c2ccc3c(c2)CCN3S(C)(=O)=O)c1,-20.3,
OC(COc1ccccc1)Cn1cc(Br)cn1 (stereo not given),11.2,
COc1ccc(C2=NS(=O)(=O)N(C)C(C(=O)N(C)Cc3ccccc3)=C2)cc1,-10.3,
O=S(=O)(NCC1CN(S(=O)(=O)c2ccc3c(c2)OCCO3)C1)c1c(F)cccc1F,19.5,
CCOc1ccc(-n2c(O)c(/C=N/Nc3nnc(C)c(=O)[nH]3)c3ccccc3c2=O)cc1,-3.75,
COc1ccc(C(C(=O)NC2CCCC2)N(CCCO)C(=O)Cn2nnc(-c3ccc(C)o3)n2)cc1 (stereo not given),9.12,
C=C1CCC(N(O)c2cc(C)on2)C(=C)CCC2C1CC2(C)C (stereo not given),13.3,
COc1cc(C(=S)NCc2ccccc2)cc(Br)c1O,-1.45,
COc1ccc(C)cc1N(C(=O)Cn1nnc(-c2ccc(C)o2)n1)C(C(=O)NC1CCCC1)c1ccncc1 (stereo not given),0.49,
COc1ccc(C(=O)OCC(=O)c2cc(C)n(CC3CCCO3)c2C)cc1[N+](=O)[O-] (stereo not given),-8.41,
CC(C)C(=O)Nc1cccc(NC(=S)NC(=O)C(c2ccccc2)c2ccccc2)c1,,16.4 µM (active)
CCCOc1ccc(C(=O)C(CCC(CNCC)C(=O)c2ccc(OCCC)cc2)CNCC)cc1 (stereo not given),,23.1 µM (active)
CCc1nc(N2CCN(c3nc(C)cc(C)n3)CC2)c2oc3ccccc3c2n1,5.17,
CCN(CC)S(=O)(=O)c1ccc(CNC(=O)CN2C(=O)NC3(CCc4ccccc43)C2=O)cc1 (stereo not given),3.44,
CCCCCCC(=O)Nc1nc(C)c(-c2csc(Nc3cc(Cl)ccc3OC)n2)s1,-5.51,
CC1(C)Cc2c(sc(NC(=O)C(=O)NCC3CCCO3)c2C(=O)O)CO1 (stereo not given),24.4,
CCCCCc1c(C)nc(N2CCN(Cc3ccc4c(c3)OCO4)CC2)[nH]c1=O,-15.9,
Cc1ccc2[nH]cc(CCNC(=O)C3CCCCC3)c2c1,-2.4,
COc1ccccc1NC(=O)COC(=O)CNC(=O)C1CCCCC1,14.3,
COc1ccc(OC)c(CNC(=O)C2CCCN(c3nc4ccccc4o3)C2)c1 (stereo not given),-15.2,
COc1ccc(/C=C/C(=O)OCC(=O)NC2CCCCCC2)cc1OC,-9.56,
COc1ccc(C(=O)CC(=O)C(=O)Nc2cc([N+](=O)[O-])ccc2OC)cc1,22.3,
Cc1nc2ccccn2c(=O)c1NC(=O)c1cccs1,7.29,
